Substitutions are numbered along the chain they refer to. The full ranking holds about 24,000 sequences; the median of “enrichment r” is about 0.99, and the highest 2% start at about 3.7. The list comes from a sample in which the highest values are over-represented; it also holds similar and randomly drawn sequences.
T1: UNK ZnF1-3 (human, UniProt Q9C0B0 31-174)
T1 sequence: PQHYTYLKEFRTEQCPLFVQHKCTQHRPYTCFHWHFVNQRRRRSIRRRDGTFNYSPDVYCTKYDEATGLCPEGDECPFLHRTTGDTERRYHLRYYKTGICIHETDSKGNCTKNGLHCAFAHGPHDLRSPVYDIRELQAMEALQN

B1: chr17:34945718:34945719:+_ENSG00000005955_ENST00000304718|hu_hu|FALSE|FALSE (ssRNA)
RNA: GGGAGUUCUACAGUCCGACGAUCAUUUAACCGGCAGUAUUUAUUAAAUUUCUCCUUCAGAUGCUGUCGGUAUUGUUCUCUAUUGCUGUAGAAAGACUGGUUAUUAGCCAUAAAUGACUGUAUUUCAUCUUGUGAGAUAAAGAUCAACAGAGGAUUGAGCAUCA
B2: 90247206_90247326_4093_3pUTR_ENSMUSG00000012422_ENSMUST00000161568|mouse|control|control (ssRNA)
RNA: GGGAGUUCUACAGUCCGACGAUCUUCUCAGAAGUUAGUCAGGACCCCCUGUAACAAGGGCGAUUGCUAGCACCGUUUGAGAACAUUUAUUAUUACUAGAAGGUAACAAAGGAAGAGAAGAGCAGCCCUAAGAAUUUUCCAUUCCAACAGAGGAUUGAGCAUCA
B3: chr16:14738297:14738298:+_ENSG00000103429_ENST00000261658|hu_mus|FALSE|FALSE (ssRNA)
RNA: GGGAGUUCUACAGUCCGACGAUCGUUCAAGGUGGUGGGGUUAACCAGGGUGUCGUAGCAGCAGUGGCAGGAGAACUCGCUCACAGAAAUCUGAGGGCCGCUGCUUCUGACAGGAUGCUCUUCCUCCUGCUCUCUCAUGCUCAGCAACAGAGGAUUGAGCAUCA
B4: 75758389_75758509_1054_3pUTR_ENSMUSG00000032932_ENSMUST00000046283|mouse|control|control (ssRNA)
RNA: GGGAGUUCUACAGUCCGACGAUCUCAGAAAGGCCAGGUCUAAACACUCUAUUCACAUGGUGACCAUCUCCUGGGGUGAGCUGGUCUUUUGGCAGUUCAGAGUCACCAUUCUGAGGUUCCUUGCUGUCCUUCCCCUCCACAGUGCAACAGAGGAUUGAGCAUCA
B5: chr6:41757443:41757444:+_ENSG00000214736_ENST00000398881|hu_mus|hu_hu_hu_mus_False|78_98 (ssRNA)
RNA: GGGAGUUCUACAGUCCGACGAUCGAACCGUGCAGAGACCAGAGAAUAGCCGACACUGUGGACUCAAGGGGCAGUGGGGGGGGGUUCAGGCAAGGAGAGGGAGUCAACUUCAGCUGCCACUCAGGUAGGAUCUUGUGGUCACAGCAACAGAGGAUUGAGCAUCA
B6: chr6:41757443:41757444:+_ENSG00000214736_ENST00000398881|hu_mus|hu_hu_hu_mus_False|98_98 (ssRNA)
RNA: B5 RNA with U58G, A61G, C62A, C64G, A65G, A66G
B7: chr6:41757443:41757444:+_ENSG00000214736_ENST00000398881|hu_mus|hu_hu_hu_mus_False|98_108 (ssRNA)
RNA: GGGAGUUCUACAGUCCGACGAUCGAACUGUCUGCUGACCAGAGAAUAGCCGACACUGGGGGAUGGGGGGGCAGUGGGGGGGGGUUCAGGCAAGGAGAGGGAGUCAACUUCAGCUGCCACUCAGGUAGGAUCUUGUGGUCACAGCAACAGAGGAUUGAGCAUCA
B8: chr6:41757443:41757444:+_ENSG00000214736_ENST00000398881|hu_mus|hu_hu_hu_mus_False|48_98 (ssRNA)
RNA: B5 RNA with U58G, A61G, C62A, C64G, A65G, A66G, C90G, A95G
B9: chrX:98862621:98862622:+_ENSMUSG00000034160_ENSMUST00000044475|mus_hu|mus_mus_mus_hu_False|18_68 (ssRNA)
RNA: GGGAGUUCUACAGUCCGACGAUCCUGCAUCUCCUUUAGAGUGUUUCCCAUAUUAGAGUAGGCAUCAGCAAAUGUAGGACUGAUUCGAAUAGCCUCCUUAUAAUGCAUCAGAGCUUCCUGCAGCUUGCCCUGCUGCUGCAGUACCAACAGAGGAUUGAGCAUCA
B10: chr4:43703020:43703021:+_ENSMUSG00000078716_ENSMUST00000107866|mus_mus|FALSE|FALSE (ssRNA)
RNA: GGGAGUUCUACAGUCCGACGAUCCACACUGCCAGCAAUGAGCAUGUGCCAAAUGCUGUGAAUGUAGAAGUAGUUGUCCCGAGUCUCCACGAAAGCAUACAGUAGAACGGCACUGCCAGCAAUCAGGCUGCCGGGACACAGGUACAACAGAGGAUUGAGCAUCA
B11: chr2:130910683:130910684:-_ENSG00000136699_ENST00000351288|hu_hu|motif|central (ssRNA)
RNA: GGGAGUUCUACAGUCCGACGAUCGGAACACAGAGCCGCCAUCUGUCCUGCAAAUCUGUGGUUGAUGGCAGACGACAGCCGGAAGAGUGUGCGGACCAAGCUGGCGAUCUCAUAGCUCCGGAUGGGCUGCAGCUCCGGGUCCCCCAACAGAGGAUUGAGCAUCA
B12: chr17:56552419:56552420:-_ENSMUSG00000013236_ENSMUST00000086828|mus_mus|mus_mus_mus_hu_False|8_18 (ssRNA)
RNA: GGGAGUUCUACAGUCCGACGAUCAAAAAAUACACUAUUUAAAAAAAAUGAAAUGUCACGGGAUACAGUUACACUGAGAGUUUUAAAAGAAAGCUGGAUUCUGGUCCCAGCCCAGUGGCAGGCAGGGGAGUGCGGAAGAGGAGCCAACAGAGGAUUGAGCAUCA
B13: chr17:56552419:56552420:-_ENSMUSG00000013236_ENSMUST00000086828|mus_mus|mus_mus_mus_hu_False|18_18 (ssRNA)
RNA: B12 RNA with A128C, G129A, U130G, G131A, C132G, G133C, A135G, A136G
B14: chr17:56552419:56552420:-_ENSMUSG00000013236_ENSMUST00000086828|mus_mus|mus_mus_mus_hu_False|1_18 (ssRNA)
RNA: GGGAGUUCUACAGUCCGACGAUCAAAAAAUACACUAUUUAAAAAAAAUGAAAUGUCACGGGAUACAGUUACACUGAGAGUUUUAAAAGAAAGCUGGAUUCUGGUCCCAGCCCAGUGGCAGGCAGGGGCAGAGCGGGGCAGAGGCAACAGAGGAUUGAGCAUCA
B15: chr17:56552419:56552420:-_ENSMUSG00000013236_ENSMUST00000086828|mus_mus|mus_mus_mus_hu_False|18_58 (ssRNA)
RNA: B14 RNA with G77C, G79C, U81A, C138A, A139G, G143C
B16: chr17:56552419:56552420:-_ENSMUSG00000013236_ENSMUST00000086828|mus_mus|mus_mus_mus_hu_False|18_48 (ssRNA)
RNA: B14 RNA with G88A, G92A, C93U, U94A, G95A, C138A, A139G, G143C
B17: chr17:56552419:56552420:-_ENSMUSG00000013236_ENSMUST00000086828|mus_mus|mus_mus_mus_hu_False|18_98 (ssRNA)
RNA: B14 RNA with U38A, U39A, C138A, A139G, G143C
B18: chr5:145543945:145543946:-_ENSG00000133706_ENST00000545646|hu_hu|hu_hu_hu_mus_True|38_98 (ssRNA)
RNA: GGGAGUUCUACAGUCCGACGAUCCUGAACGGCCAGUGGCGGGAAAUAAUCAAGCCAGUGCUCUGCUUCAGAAAACUUCACUAUGUCGUCAUCAGAGAGGCCAAGGGAUUUCAUAAUGUCCCACUGGUACUUAGAAGAUCCUGCCAACAGAGGAUUGAGCAUCA
B19: 57396971_57397091_122_5pUTR_ENSMUSG00000021938_ENSMUST00000022507|mouse|control|control (ssRNA)
RNA: GGGAGUUCUACAGUCCGACGAUCGCUUCAGGUUUCCUCUUAACAUCAUCUUAGCAAGUUCGCUUGGGAUGCUGGAUGAGGCCUAGACGUCAAGGUACACACGUCUCCACAUGUAUCUAUGGAAACGAAGCAAGGAAAGCCAGGCAACAGAGGAUUGAGCAUCA
B20: 79664557_79664677_4134_CDS_ENSG00000146247_ENST00000275034|human|control|control (ssRNA)
RNA: GGGAGUUCUACAGUCCGACGAUCACGGAAAGGCUCUGAAUCUUCACAUUGAAAUAUGAGAUUUAACAAUUCUUCACACUGUUUCUUCCAUGCUUGAAUAUCGUAAGACUGGGCUCUAUUACGUAAUCUUCUUCUAGGCUGAUGCAACAGAGGAUUGAGCAUCA
B21: chr2:113333244:113333245:+_ENSG00000125630_ENST00000417433|hu_hu|FALSE|FALSE (ssRNA)
RNA: GGGAGUUCUACAGUCCGACGAUCAACAUCAAGUUAAACAACAUCCAGUUUCACUUUGAUGUUCAUAGCUGCCAGUUCAGCUACAAAAUACCGAAAAACAUAAGGCACAGAAACAGUAUCGAUAGUGUCACUGCGACUACACAGCAACAGAGGAUUGAGCAUCA
B22: chr5:128440902:128440903:+_ENSG00000066583_ENST00000173527|hu_mus|hu_hu_hu_mus_True|88_98 (ssRNA)
RNA: GGGAGUUCUACAGUCCGACGAUCUUGAACGGUGCUGCCAAGACCUUUAGGGUAUUGUUCCGUUAUGAUAACUGGAAUCCCUAAGAUCCGAGCUCCUUGCAACAGUCUCUGUCCCACACUAAUGAUGUCCCCAAAGUAUUUGAUCAACAGAGGAUUGAGCAUCA

Each binder was assayed against T1, UNK ZnF1-3 (assay: nsRBNS (natural sequence RNA bind-n-seq); RBNS binding buffer (assumed for nsRBNS): 25 mM Tris pH 7.5, 150 mM KCl, 3 mM MgCl2, 0.01% Triton X-100, 500 ug/ml BSA, 20 U/ml SUPERase-In, 4 C; UNK is unkempt and MSI1 is Musashi-1; names of the RNAs are library labels; protein concentration not given here; high values mean tight binding).
B1 gave a binding signal of 0.361 enrichment R. For B2, the binding signal was 0.591 enrichment R. Work on B3 yielded a binding signal of 0.931 enrichment R. B4 showed a binding signal of 0.633 enrichment R. B5 gave a binding signal of 1.9 enrichment R. B6 was tested, and the binding signal was 3.31 enrichment R. B7 gave a binding signal of 4.46 enrichment R. B8 was tested, and the binding signal was 5.8 enrichment R. B9 gave a binding signal of 1.07 enrichment R. Work on B10 yielded a binding signal of 0.899 enrichment R. With B11 the binding signal was 0.907 enrichment R. B12 gave a binding signal of 3.69 enrichment R. B13 showed a binding signal of 3.38 enrichment R. B14 gave a binding signal of 3.35 enrichment R. For B15, the binding signal was 5.2 enrichment R. B16 was tested, and the binding signal was 7.31 enrichment R. For B17, the binding signal was 6.3 enrichment R. In the case of B18, the binding signal is reported as 1.21 enrichment R. Binder B19 has a binding signal of 0.72 enrichment R. B20 gave a binding signal of 1.11 enrichment R. B21 gave a binding signal of 0.877 enrichment R. B22 was tested, and the binding signal was 0.627 enrichment R.

Reference: publication PMC12136788
